DT40 TDP1 CPT: qHTS for Inhibitors of human tyrosyl-DNA phosphodiesterase 1 (TDP1): qHTS in cells in presence of CPT; Potency, µM (doses to about 46.2 µM), actives largely listed as inhibitors; 420,000 tested, 12% active; chicken DT40 Tdp1-/-;hTDP1 cells + 20 nM CPT, ATP luminescence, 48 h; AID 686979, 2013; further: nearly all actives have a fitted effect of over 55% in size
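Chicken DT40 Tdp1-/- cells stably complemented with human TDP1 were seeded at 400 cells/well in medium containing 20 nM camptothecin, exposed to pin-transferred compounds, and grown at 37 °C for at least 48 hr. Viability was read as ATP luminescence.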
DT40 TDP1 no CPT: qHTS for Inhibitors of human tyrosyl-DNA phosphodiesterase 1 (TDP1): qHTS in cells in absence of CPT. DT40 Tdp1-/- hTDP1 cells, no CPT, ATP luminescence, 48 h. Potency, µM (series often up to 46.2 µM), usual class: inhibitors. 420,000 tested, 15% active; further: nearly all actives have a fitted effect of over 55% in size
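Seeded 400 DT40-hTDP1 cells/well (vehicle DMSO, no 20 nM CPT); pinned compounds; ≥48 hr at 37 °C; CellTiter-Glo luminescence as viability measure.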
MCF10A rereplic: A quantitative high throughput screen for small molecules that induce DNA re-replication in MCF 10a normal breast cells; Potency, µM (series often up to 46.1 µM), usual class: activators; MCF 10A DNA re-replication, Hoechst nuclear intensity, 48 h; 350,000 tested, 2.9% active; AID 624296, 2012; further: nearly all actives have a fitted effect of over 50% in size
SW480 rereplic: A quantitative high throughput screen for small molecules that induce DNA re-replication in SW480 colon adenocarcinoma cells | Potency, µM (highest dose often 46.1 µM), most hits filed as activators | SW480 DNA re-replication, Hoechst DNA content imaging, 48 h | 340,000 tested, 1.8% active | AID 624297, 2012; further: nearly all actives have a fitted effect of over 55% in size
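Compounds, transferred as 23 nL by pin tool, were incubated with cells for 48 hr; DNA content per nucleus was then quantified by Hoechst staining and fluorescence plate imaging.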
IL1B secr inh: qHTS for Inhibitors of Inflammasome Signaling: IL-1-beta AlphaLISA Primary Screen; 360,000 tested, 4.7% active; activity change, % at 57.5 µM; THP-1 LPS/ATP IL-1B secretion, AlphaLISA, 16 h; active compounds read low; in the data active means activity change below about -50%; inconclusive means mostly about -30% to -49%
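THP-1 cells pretreated 1 hr with compounds (up to 57.5 uM final), then stimulated with LPS (250 ng/mL final) plus ATP (1.25 mM final); secreted IL-1B measured by AlphaLISA after 16 hr, decreased signal indicating inhibition.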
Chronic BCR inh: qHTS Assay to Find Inhibitors of Chronic Active B-Cell Receptor Signaling. ABC-DLBCL IkBa-CBG/CBR reporter, luminescence ratio, 4 h. 340,000 tested, 0.05% active. Potency, µM (doses to about 46.1 µM), hits mostly inhibitors; active means well fitted inhibition curve with a large enough effect in the signal ratio, with a control signal flat, not every such curve was filed as active; inconclusive means small, poorly fitted or top-dose-only effect, or effect the other way, or a change in a side signal; the % refers to the signal ratio
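TMD8 human ABC-DLBCL cells with doxycycline-inducible IκBα–green luciferase fusion and unfused red luciferase, in 0.5% FBS medium; compounds up to 46 uM, 4 h at 37C. Green/red luminescence ratio, filter-overlap corrected, fitted to concentration-response curves.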
Numbers stand for hits. An excerpt weighted towards active compounds, which were near 19% of everything screened. Unless noted, the call rests on the fitted dose curve; in most records, active means well fitted curve in the direction sought with a large enough effect; inconclusive means small, poorly fitted or top-dose-only effect, or another doubt; inactive means no such curve, though single readings can be large; an effect the other way counts as inactive or inconclusive.

`CCOC(=O)c1ccc(N2CCN(c3cc(C)ccc3C)CC2)c(NC(=O)Nc2ccc(CC)cc2)c1` gave DT40 TDP1 CPT inconclusive, DT40 TDP1 no CPT inconclusive and Chronic BCR inh inactive.
COc1ccccc1CNCCCCCCNCCCCCCCCNCCCCCCNCc1ccccc1OC was read as DT40 TDP1 CPT 13µM and DT40 TDP1 no CPT 6.5µM.
O=C(NCCN1CCCC(O)C1)c1cc(COc2cccc(C(F)(F)F)c2)on1 (centres undefined) was read as DT40 TDP1 CPT inactive, DT40 TDP1 no CPT inconclusive and IL1B secr inh inactive.
For Cc1ccc(CCN2CC(C(=O)NC3CCC(C)CC3)CC2=O)cc1 (centres undefined) the results were DT40 TDP1 CPT inactive, DT40 TDP1 no CPT inconclusive and IL1B secr inh inactive.
`O=C(Nc1ccc(Br)cc1)c1cccc(C(=O)Nc2ccc(Br)cc2)c1` gave DT40 TDP1 CPT inconclusive and DT40 TDP1 no CPT 21µM.
`O=C(NCCCN1CCN(c2ccccc2)CC1)c1nnc(Cc2c(F)cccc2Cl)o1` gave DT40 TDP1 CPT 23.1µM and DT40 TDP1 no CPT 20.6µM.
`CC(=O)Nc1ccc(C(=O)COC(=O)c2cccs2)c(F)c1` gave DT40 TDP1 CPT inactive, DT40 TDP1 no CPT inactive, MCF10A rereplic inactive, SW480 rereplic inactive, IL1B secr inh inactive and Chronic BCR inh inconclusive.
`COc1ccccc1-c1nnc2sc(-c3cnccn3)nn12` gave DT40 TDP1 CPT inactive, DT40 TDP1 no CPT inactive, MCF10A rereplic 18µM, SW480 rereplic inconclusive, IL1B secr inh inactive and Chronic BCR inh inconclusive.
CCCC(C)c1nnc(NC(=O)c2cc(C(=O)OC)cc([N+](=O)[O-])c2)s1 (centres undefined) was read as DT40 TDP1 CPT inactive, DT40 TDP1 no CPT inconclusive, MCF10A rereplic inactive, SW480 rereplic inactive, IL1B secr inh inactive and Chronic BCR inh inactive.
For COC1(OC)C(/C=C/c2ccc(C)cc2)C(C#N)(C#N)C1(OC)OC (centres undefined) the results were DT40 TDP1 CPT inconclusive, DT40 TDP1 no CPT inconclusive, MCF10A rereplic 18µM, SW480 rereplic inconclusive and IL1B secr inh -120.
`CC(=O)NC(c1ccc(Cl)cc1Cl)c1ccc2cccnc2c1O` (centres undefined) gave DT40 TDP1 CPT 3.7µM, DT40 TDP1 no CPT 4.6µM, MCF10A rereplic inconclusive, SW480 rereplic inactive, IL1B secr inh inactive and Chronic BCR inh inconclusive.
O=C(CN(c1ccccc1)S(=O)(=O)c1ccccc1)Nc1ccc(F)cc1 was read as DT40 TDP1 CPT inconclusive, DT40 TDP1 no CPT inactive, MCF10A rereplic inactive, SW480 rereplic inactive, IL1B secr inh inactive and Chronic BCR inh inactive.
`COc1ccc(CNC(=O)c2oc3c(c2C)-c2nn(Cc4ccc(Cl)cc4)cc2CC3)cc1` gave DT40 TDP1 CPT inconclusive and DT40 TDP1 no CPT 23µM.
Cc1ccc(Cn2nc(C)c(NC(=O)c3cc(-c4ccco4)on3)c2C)cc1 was read as DT40 TDP1 CPT inconclusive, DT40 TDP1 no CPT inconclusive, MCF10A rereplic inconclusive, SW480 rereplic inactive, IL1B secr inh inactive and Chronic BCR inh inactive.
For Cc1ccc(S(=O)(=O)N2CCCCC2)cc1NC(=O)Cc1cccs1 the results were DT40 TDP1 CPT inactive, DT40 TDP1 no CPT inactive, MCF10A rereplic inactive, SW480 rereplic inactive, IL1B secr inh inactive and Chronic BCR inh inactive.
N#Cc1ccccc1COC(=O)c1ccc2c(c1)OCCO2 was read as DT40 TDP1 CPT inconclusive, DT40 TDP1 no CPT inactive, MCF10A rereplic inactive, SW480 rereplic inconclusive, IL1B secr inh -50 and Chronic BCR inh inactive.

Source: PubChem (National Center for Advancing Translational Sciences (NCATS))
